Data taken from PubChem BioAssay.
Active and inactive are the calls of the source.

Columns and labels:
[1] = binders of probe aFSTL3 on microarray, primary screen, stem cell growth factor project, biochemical, small-molecule microarray, fluorescence 635/667 (AID 1064); conditions: higher = more signal;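 also: measures binding of the biotinylated anti-FSTL3 antibody to printed compounds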
[2] = binders from COS7 lysate, DM2A8 probe, primary screen, torsin A project, cell lysate, small-molecule microarray, fluorescence 635/667 (AID 1065); conditions: higher = more signal, COS7 lysate expressing mutant human TOR1A
[3] = binders of probe aFGF2 on microarray, primary screen, stem cell growth factor project, biochemical, small-molecule microarray, fluorescence 635/667 (AID 1067); conditions: higher = more signal;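 also: measures binding of biotinylated aFGF2 protein to printed compounds on slides; z-score merges feature fluorescence and signal-to-noise across triplicate slides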
[4] = binders of probe aFGF10 on microarray, primary screen, stem cell growth factor project, biochemical, small-molecule microarray, fluorescence 635/667 (AID 1071); conditions: higher = more signal;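 also: score merges 667 nm spot intensity and signal to noise from triplicate slides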
[5] = molecular target: Neurogenic locus notch homolog protein 2 (Homo sapiens) (UniProt Q04721); assay: Notch2 binders on small-molecule microarrays, primary screen, biochemical, small-molecule microarray, 635 nm fluorescence, stem cell growth factors (AID 1073); conditions: Notch2 binding, higher = more signal
[6] = molecular target: Pro-neuregulin-1, membrane-bound isoform (Homo sapiens) (UniProt Q02297); assay: NRG1 binders on small-molecule microarrays, primary screen, psychiatric disease protein project, biochemical, small-molecule microarray, fluorescence 635/667 (AID 1075); conditions: NRG1 binding, 635 nm fluorescence, higher = more signal;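 also: score combines 667 nm spot fluorescence with signal to noise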
[7] = test system: Neuregulin-1 EGF-like domain; assay: binders of neuregulin-1 EGF-like domain, primary screen, biochemical, small-molecule microarray, 635 nm fluorescence (AID 1081); conditions: small-molecule microarray binding, higher = more signal;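 also: binding of the protein to compounds printed on small-molecule microarray slides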
[8] = FRG1 promoter luciferase signal modulators, primary screen, FRG1 inhibition for FSHD, cell-based, C2C12 myotubes, firefly/Renilla luciferase, luminescence (AID 1084); conditions: higher = more signal, called active from +8 up or from −8 down
[9] = binders of probe aFST on microarray, primary screen, stem cell growth factor project, biochemical, small-molecule microarray, fluorescence 635/667 (AID 1086); conditions: higher = more signal;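 also: score merges 667 nm fluorescence with signal-to-noise of each printed compound spot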
[10] = binders of probe aHhip on microarray, primary screen, stem cell growth factor project, biochemical, small-molecule microarray, fluorescence 635/667 (AID 1087); conditions: higher = more signal;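 also: score merges spot fluorescence at 667nm with spot signal to noise ratio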
[11] = test system: PRMT1 (protein arginine N-methyltransferase 1); assay: PRMT1 binders on small-molecule microarrays, primary screen, biochemical, small-molecule microarray, 635 nm fluorescence (AID 1088); conditions: small-molecule microarray binding, higher = more signal;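 also: binding of Prmt1 protein to compounds spotted on small-molecule microarray slides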
[12] = yeast growth modulation, basal conditions, primary screen, YJM789 clinical isolate, OD600, 24 h (AID 1089);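 also: growth of clinical yeast isolate S. cerevisiae YJM 789 seeded 1000 cells per well; test concentration not given here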; conditions: S. cerevisiae YJM789 growth, higher = more signal, called active from +8 up or from −8 down
[13] = fission yeast growth modulation, primary screen, strain 972, OD600, 24 h, no modulator (AID 1090);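 also: basal condition with compound alone and no growth modifier present; test concentration not given here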; conditions: S. pombe 972 growth, higher = more signal, called active from +8 up or from −8 down
[14] = S. cerevisiae growth modulation with rapamycin, primary screen, strain BY4716, OD600, 96 h (AID 1091); conditions: higher = more signal, called active from +8 up or from −8 down; also: test concentration not given here
[15] = molecular target: Torsin-1A-interacting protein 2 (Homo sapiens) (UniProt Q8NFQ8); assay: LULL1 binders on small-molecule microarray, primary screen, cell lysate, human LULL1 lysate, 635/667 nm fluorescence (AID 1092); conditions: hLULL1 lysate binding, 635 nm fluorescence, higher = more signal;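 also: probe is lysate of COS7 cells overexpressing human LULL1; score merges per-feature 667 nm fluorescence with signal-to-noise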
[16] = E. coli growth modulation, two-sided OD650, primary screen, E. coli filamentation project, strain DRC41, 24 h (AID 1093); conditions: OD650, 24 h, higher = more signal, called active from +8 up or from −8 down;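 also: MC1000 strain lacking acrAB efflux and sulA so SOS filamentation is blocked; test concentration not given here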
[17] = small-molecule microarray binders of probe aLefty2, primary screen, biochemical, biotinylated probe, 635/667 nm fluorescence (AID 1094); conditions: higher = more signal;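 also: score merges spot fluorescence near 667 nm with spot signal-to-noise ratio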
[18] = test system: Noggin (protein binding on small-molecule microarray); assay: Noggin binders on small-molecule microarray, primary screen, biochemical, 635/667 nm fluorescence (AID 1095); conditions: 635 nm fluorescence, higher = more signal;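 also: score merges 667 nm feature fluorescence with signal to noise over triplicate slides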
[19] = molecular target: Neurogenic locus notch homolog protein 3 (Homo sapiens) (UniProt Q9UM47); assay: NOTCH3 binders on small-molecule microarray, primary screen, biochemical, 635/667 nm fluorescence (AID 1096); conditions: NOTCH3 binding, 635 nm fluorescence, higher = more signal
[20] = small-molecule microarray binders of probe aEGFR, primary screen, biochemical, biotinylated probe, 635/667 nm fluorescence (AID 1097); conditions: higher = more signal;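 also: probe is a biotinylated anti-EGFR antibody binding compounds printed on slides; score combines fluorescence near 667 nm and signal to noise of each spot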

Pro-neuregulin-1, membrane-bound isoform (Homo sapiens), sequence (Q02297 whole entry, looked up, the tested form may be a part, canonical isoform): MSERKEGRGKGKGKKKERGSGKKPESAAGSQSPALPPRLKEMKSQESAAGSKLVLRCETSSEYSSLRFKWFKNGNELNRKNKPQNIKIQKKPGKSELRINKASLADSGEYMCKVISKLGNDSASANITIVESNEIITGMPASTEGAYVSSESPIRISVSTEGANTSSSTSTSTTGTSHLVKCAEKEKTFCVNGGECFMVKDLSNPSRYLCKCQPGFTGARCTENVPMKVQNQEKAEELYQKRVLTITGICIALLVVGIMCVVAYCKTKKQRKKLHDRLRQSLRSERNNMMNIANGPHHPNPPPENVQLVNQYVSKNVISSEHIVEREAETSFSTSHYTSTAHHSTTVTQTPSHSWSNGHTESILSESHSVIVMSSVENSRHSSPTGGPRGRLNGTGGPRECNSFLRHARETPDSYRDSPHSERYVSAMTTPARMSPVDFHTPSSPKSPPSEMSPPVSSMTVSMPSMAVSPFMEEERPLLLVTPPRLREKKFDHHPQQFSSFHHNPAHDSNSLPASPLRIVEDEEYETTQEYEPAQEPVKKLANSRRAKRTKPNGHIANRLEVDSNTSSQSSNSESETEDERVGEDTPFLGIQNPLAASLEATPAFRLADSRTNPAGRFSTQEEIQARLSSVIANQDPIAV
Neurogenic locus notch homolog protein 3 (Homo sapiens), sequence (Q9UM47 whole entry, looked up): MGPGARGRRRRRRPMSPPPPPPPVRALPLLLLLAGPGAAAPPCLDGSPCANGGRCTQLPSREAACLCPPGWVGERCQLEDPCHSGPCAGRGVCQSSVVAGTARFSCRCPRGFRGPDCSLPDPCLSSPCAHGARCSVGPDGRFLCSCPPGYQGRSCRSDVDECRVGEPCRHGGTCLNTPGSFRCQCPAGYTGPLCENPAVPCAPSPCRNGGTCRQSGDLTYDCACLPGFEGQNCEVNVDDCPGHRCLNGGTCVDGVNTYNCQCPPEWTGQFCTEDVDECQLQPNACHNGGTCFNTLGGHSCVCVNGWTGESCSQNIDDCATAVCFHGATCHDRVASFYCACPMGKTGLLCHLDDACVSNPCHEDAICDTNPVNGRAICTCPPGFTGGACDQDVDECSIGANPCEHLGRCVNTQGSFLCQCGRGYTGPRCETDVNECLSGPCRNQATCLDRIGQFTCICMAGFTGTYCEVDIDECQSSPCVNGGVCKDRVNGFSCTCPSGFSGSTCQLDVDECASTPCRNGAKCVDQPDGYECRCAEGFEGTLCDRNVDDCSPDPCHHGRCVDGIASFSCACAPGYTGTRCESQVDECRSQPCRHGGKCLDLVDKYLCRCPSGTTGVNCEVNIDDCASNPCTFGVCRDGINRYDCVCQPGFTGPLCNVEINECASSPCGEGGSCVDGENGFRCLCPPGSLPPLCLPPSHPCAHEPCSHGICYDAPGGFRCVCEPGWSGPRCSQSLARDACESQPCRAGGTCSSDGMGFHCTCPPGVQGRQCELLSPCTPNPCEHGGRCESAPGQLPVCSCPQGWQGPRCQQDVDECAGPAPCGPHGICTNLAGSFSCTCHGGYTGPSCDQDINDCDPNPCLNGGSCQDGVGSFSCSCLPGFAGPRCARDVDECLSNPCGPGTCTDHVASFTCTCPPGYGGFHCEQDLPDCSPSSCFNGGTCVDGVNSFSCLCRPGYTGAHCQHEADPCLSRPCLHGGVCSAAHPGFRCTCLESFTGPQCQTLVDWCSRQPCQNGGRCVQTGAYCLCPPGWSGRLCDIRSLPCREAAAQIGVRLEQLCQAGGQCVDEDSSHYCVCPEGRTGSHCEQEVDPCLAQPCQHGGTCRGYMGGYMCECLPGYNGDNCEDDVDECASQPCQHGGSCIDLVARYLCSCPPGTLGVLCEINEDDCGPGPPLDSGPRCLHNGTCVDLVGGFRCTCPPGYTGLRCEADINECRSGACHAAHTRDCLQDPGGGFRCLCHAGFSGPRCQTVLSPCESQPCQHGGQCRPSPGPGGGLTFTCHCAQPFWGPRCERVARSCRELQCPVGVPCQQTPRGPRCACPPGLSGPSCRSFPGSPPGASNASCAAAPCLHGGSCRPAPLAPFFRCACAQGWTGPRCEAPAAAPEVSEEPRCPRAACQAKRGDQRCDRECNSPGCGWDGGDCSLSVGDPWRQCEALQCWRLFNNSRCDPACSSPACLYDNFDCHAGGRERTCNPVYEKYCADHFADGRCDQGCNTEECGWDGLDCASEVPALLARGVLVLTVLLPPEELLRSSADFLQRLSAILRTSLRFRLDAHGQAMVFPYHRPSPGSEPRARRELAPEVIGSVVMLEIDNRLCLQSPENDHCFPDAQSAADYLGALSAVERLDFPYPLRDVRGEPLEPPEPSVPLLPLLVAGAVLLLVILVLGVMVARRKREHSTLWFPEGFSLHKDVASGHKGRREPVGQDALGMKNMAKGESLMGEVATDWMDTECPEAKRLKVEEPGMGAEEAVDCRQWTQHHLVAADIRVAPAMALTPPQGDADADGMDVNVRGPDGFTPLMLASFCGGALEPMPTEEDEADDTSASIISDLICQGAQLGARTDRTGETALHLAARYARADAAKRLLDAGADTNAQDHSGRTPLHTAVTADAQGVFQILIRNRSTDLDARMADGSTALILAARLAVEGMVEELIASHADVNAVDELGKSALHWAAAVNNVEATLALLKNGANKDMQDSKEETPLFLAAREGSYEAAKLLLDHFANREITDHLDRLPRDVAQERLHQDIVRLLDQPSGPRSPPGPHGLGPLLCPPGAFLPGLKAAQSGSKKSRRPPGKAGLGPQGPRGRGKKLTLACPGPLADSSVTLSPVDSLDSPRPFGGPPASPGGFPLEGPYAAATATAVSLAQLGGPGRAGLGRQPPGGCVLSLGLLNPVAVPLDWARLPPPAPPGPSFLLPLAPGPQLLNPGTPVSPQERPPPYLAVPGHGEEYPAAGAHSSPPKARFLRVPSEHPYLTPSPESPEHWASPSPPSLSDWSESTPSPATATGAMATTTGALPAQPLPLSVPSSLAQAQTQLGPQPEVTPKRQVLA
Torsin-1A-interacting protein 2 (Homo sapiens), sequence (Q8NFQ8 whole entry, looked up): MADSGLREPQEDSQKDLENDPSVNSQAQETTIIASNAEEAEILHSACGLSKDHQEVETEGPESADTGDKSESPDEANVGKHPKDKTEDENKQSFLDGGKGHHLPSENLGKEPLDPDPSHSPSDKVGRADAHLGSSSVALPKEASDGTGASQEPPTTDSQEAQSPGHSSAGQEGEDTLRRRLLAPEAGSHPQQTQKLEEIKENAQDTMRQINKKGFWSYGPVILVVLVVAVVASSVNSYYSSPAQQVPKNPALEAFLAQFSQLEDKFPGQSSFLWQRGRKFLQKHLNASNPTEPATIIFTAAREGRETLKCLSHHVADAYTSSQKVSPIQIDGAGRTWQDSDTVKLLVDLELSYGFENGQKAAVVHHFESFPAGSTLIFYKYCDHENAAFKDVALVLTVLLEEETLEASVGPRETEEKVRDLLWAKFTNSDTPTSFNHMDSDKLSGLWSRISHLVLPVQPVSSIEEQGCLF

Row | SMILES | composite z-score [1] | composite z-score [2] | composite z-score [3] | composite z-score [4] | composite z-score [5] | composite z-score [6] | composite z-score [7] | z-score [8] | composite z-score [9] | composite z-score [10] | composite z-score [11] | z-score [12] | z-score [13] | z-score [14] | composite z-score [15] | z-score [16] | composite z-score [17] | composite z-score [18] | composite z-score [19] | composite z-score [20]
1 | C=C(C(=O)CC[C@H](OC(=O)c1ccccc1-c1ccccc1C(=O)O)c1ccc(CO)o1)C(C)C | -0.547 | -0.113 | -0.0974 | 0.959 | -0.0673 | 1.25 | 1.33 | 0.112 (inactive) | 0.0357 | -0.0645 | 1.33 | 1.44 (inactive) | -0.197 (inactive) | 0.782 (inactive) | 0.662 | -0.309 (inactive) | -0.19 | 1.67 | 0.951 | -0.101
2 | C=CC[C@@]1(C(=O)N2CCOCC2)N=C(c2ccc(OCCCO)cc2)O[C@@H]1c1ccccc1 | -0.487 | 1.2 | -0.117 | 0.351 | 0.369 | 1.12 | 1.08 | -1.36 (inactive) | -0.298 | -0.712 | 0.142 | 0.509 (inactive) | -1.61 (inactive) | 0.352 (inactive) | 2.71 | 1.33 (inactive) | 0.0634 | -0.506 | -1.35 | -0.0728
3 | CO[C@H]1O[C@H](CO)[C@@H](OC(=O)Nc2ccc3c(c2)OCO3)[C@H](OC(=O)Nc2ccccc2)[C@@H]1OC(=O)Nc1ccccc1 | -0.214 | 0.215 | 0.0654 | 0.949 | -0.0622 | 1.27 | 1.29 | -1.6 (inactive) | 0.188 | -0.0994 | 1.55 | 0.738 (inactive) | 0.51 (inactive) | 4.42 (inactive) | 3.33 | -1.17 (inactive) | -0.0798 | 1.02 | 0.915 | -0.144
4 | COCCOC(=O)N1C(=O)[C@@]2(c3cc(C#CCC(C(=O)OC)C(=O)OC)ccc31)[C@H](C(=O)N1CCN(c3ncccn3)CC1)[C@H]1C(=O)O[C@H](c3ccccc3)[C@H](c3ccccc3)N1[C@@H]2c1ccc(O)cc1 | -0.0797 | 1.47 | 0.0051 | 0.579 | 1.08 | 1.07 | 1.2 | -0.24 (inactive) | -0.304 | 0.0623 | 1.54 | -0.256 (inactive) | -1.38 (inactive) | 0.921 (inactive) | 2.23 | 3.19 (inactive) | -0.0288 | 0.414 | 1.17 | -0.0675
5 | O=C(NCC(O)CO)[C@]1(Cc2ccccc2)N=C(c2ccc(OCCCO)cc2)O[C@@H]1c1ccccc1 (stereo not given in full) | 1.09 | 2.15 | -0.104 | -0.512 | 0.271 | 0.951 | 0.868 | -1.63 (inactive) | 0.864 | 0.189 | 1.26 | -1 (inactive) | -1.56 (inactive) | -1.81 (inactive) | 3.43 | 0.897 (inactive) | 0.595 | -0.574 | -0.0954 | 0.107
6 | CCOC(=O)[C@H]1C/C=C/C[C@H](C(=O)OCC)C(=O)O[C@H]2[C@@H](OC)O[C@H](CO)[C@@H](OC(=O)Nc3ccc(Br)cc3)[C@@H]2OC1=O | 0.762 | 0.475 | -0.108 | 0.28 | 0.798 | 0.991 | 1.29 | 0.892 (inactive) | 0.449 | -0.0613 | 1.54 | 0.343 (inactive) | -2.37 (inactive) | 31.7 (active) | 2.93 | 2.91 (inactive) | 0.45 | 0.933 | 0.869 | -0.121
7 | O=C1OCC=C[C@H]2OC34C=CCN(Cc5ccccc5)C(=O)[C@H]3N(CCO)C(=O)[C@@H]4[C@@H]12 (stereo not given in full) | 0.322 | -0.0397 | -0.149 | -0.387 | -0.338 | 2.05 | 0.699 | -0.019 (inactive) | -0.331 | -0.236 | 0.409 | -0.308 (inactive) | 0.176 (inactive) | -1.17 (inactive) | 2.08 | 2.13 (inactive) | -0.232 | -1.41 | -0.159 | -0.172
8 | C=C(CCCC)C(=O)CC[C@@H](OC(C)=O)c1ccccc1OCCO | 0.286 | 0.844 | -0.177 | -0.34 | -0.975 | -0.52 | -0.37 | -2.26 (inactive) | -0.488 | -0.0645 | 0.0077 | -0.837 (inactive) | -18.7 (active) | -1.57 (inactive) | -0.325 | 0.682 (inactive) | -0.214 | -0.61 | -0.524 | -0.232
9 | COCCOC(=O)N1C(=O)[C@@]2(c3cc(C#CCNC(N)=O)ccc31)[C@H](c1ccc(OCCO)cc1)N1[C@H](c3ccccc3)[C@H](c3ccccc3)OC(=O)[C@H]1[C@@H]2C(=O)N1CCCCCCC1 | 2.75 | 0.0698 | 0.128 | 0.209 | 0.315 | -0.0446 | -0.116 | -0.271 (inactive) | 1.46 | 0.167 | 0.844 | 1.64 (inactive) | 0.501 (inactive) | 3.94 (inactive) | 0.789 | 2.27 (inactive) | 1.09 | 0.406 | 0.555 | 0.0199
10 | CO[C@@H]1COC(=O)[C@H](COCc2ccccc2)NC(=O)CC=C[C@@H](C)[C@H](OC)COC(=O)[C@H](COCc2ccccc2)NC(=O)CC=C[C@H]1C | -0.594 | 0.334 | -0.138 | -0.0596 | 0.0136 | 0.567 | -0.618 | -0.496 (inactive) | -0.0224 | -0.0994 | 0.0472 | 0.982 (inactive) | -0.371 (inactive) | 0.921 (inactive) | -0.0267 | -0.405 (inactive) | -0.226 | 0.63 | -0.511 | -0.0605
